Reference: the supplement of paper PMC4022240
± gives the standard deviation.

How the values were obtained:
Assay in all cases: peptide microarray binding signal (635 nm), min-max normalized on array (fraction of array maximum); higher = stronger binding
Details in all cases: peptide region: H3 1-13
[1] = target: T1, HaloTag-ATRX ADD domain (163-292)
T1 chain: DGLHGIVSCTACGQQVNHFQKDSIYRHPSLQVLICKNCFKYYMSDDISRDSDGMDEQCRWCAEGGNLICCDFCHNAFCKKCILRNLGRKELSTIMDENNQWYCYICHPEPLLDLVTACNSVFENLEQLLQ
Method: (§1)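 Histone 13-mer peptides were synthesized as cellulose conjugates with a C-terminal 20-atom PEG linker and printed in triplicate on nitrocellulose. The sequence given is the unmodified backbone; PTMs (Kme1/2/3, Kac, Sph/Tph, Rme/Rme2a/Rme2s, Rcit) are listed in the label and the 'peptide modifications' condition. Slides were probed at 4 °C for 1 h with biotin-labelled (HQ)5-HaloTag reader fusions (ATRX-ADD, ING2-PHD) then streptavidin-Alexa647, or with rabbit histone antibodies then anti-rabbit Alexa647. The mean 635 nm signal of the triplicate spots was scaled 0-1 between the lowest and highest values on each array.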

[2] = target: HaloTag-ING2 PHD (mouse Ing2 200-280)
Method: as §1

[3] = target: anti-H3K4me3 antibody ab8580
Method: as §1

[4] = target: anti-H3K9me3 antibody ab8898
Method: as §1

[5] = peptide modifications: H3R2me2s H3K9me2, binder concentration: 1:2,000 dilution
[6] = peptide modifications: H3R2me2s H3K9me2, binder concentration: 1:10,000 dilution
[7] = peptide modifications: H3R8cit H3K9me2, binder concentration: 1:2,000 dilution
[8] = peptide modifications: H3R8cit H3K9me2, binder concentration: 1:10,000 dilution
[9] = peptide modifications: H3R2me2s H3K9me3, binder concentration: 1:2,000 dilution
[10] = peptide modifications: H3R2me2s H3K9me3, binder concentration: 1:10,000 dilution
[11] = peptide modifications: H3R2me2a H3T3ph, binder concentration: 1:2,000 dilution
[12] = peptide modifications: H3R2me2a H3T3ph, binder concentration: 1:10,000 dilution
[13] = peptide modifications: H3R2me2s H3T3ph, binder concentration: 1:2,000 dilution
[14] = peptide modifications: H3R2me2s H3T3ph, binder concentration: 1:10,000 dilution
[15] = peptide modifications: H3R2me2s H3T6ph, binder concentration: 1:2,000 dilution
[16] = peptide modifications: H3R2me2s H3T6ph, binder concentration: 1:10,000 dilution
[17] = peptide modifications: H3R2me2s, binder concentration: 1:2,000 dilution
[18] = peptide modifications: H3R2me2s, binder concentration: 1:10,000 dilution
[19] = peptide modifications: H3R2me2a H3K9me1, binder concentration: 1:2,000 dilution
[20] = peptide modifications: H3R2me2a H3K9me1, binder concentration: 1:10,000 dilution
[21] = peptide modifications: H3R2me2a, binder concentration: 1:2,000 dilution
[22] = peptide modifications: H3R2me2a, binder concentration: 1:10,000 dilution
[23] = peptide modifications: H3R2me2s H3K4ac, binder concentration: 1:2,000 dilution
[24] = peptide modifications: H3R2me2s H3K4ac, binder concentration: 1:10,000 dilution

ARTKQTARKSTGG [H3 1-13 A Rme2s T K Q T A R Kme2 S T G G]
peptide microarray binding signal ([1]; peptide modifications: H3R2me2s H3K9me2, binder concentration: 50 nM): 0.0159 ± 0.001 | peptide microarray binding signal ([1]; peptide modifications: H3R2me2s H3K9me2, binder concentration: 500 nM): 0.0381 ± 0.00096 | peptide microarray binding signal ([2]; peptide modifications: H3R2me2s H3K9me2, binder concentration: 10 nM): 0.0245 ± 0.00098 | peptide microarray binding signal ([2]; peptide modifications: H3R2me2s H3K9me2, binder concentration: 100 nM): 0.0463 ± 0.005 | peptide microarray binding signal [3, 5]: 0.0401 ± 0.0015 | peptide microarray binding signal [3, 6]: 0.0397 ± 0.0042 | peptide microarray binding signal [4, 5]: 0.0557 ± 0.0055 | peptide microarray binding signal [4, 6]: 0.0282 ± 0.0014

ARTKQTARKSTGG [H3 1-13 A R T K Q T A Rcit Kme2 S T G G]
peptide microarray binding signal ([1]; peptide modifications: H3R8cit H3K9me2, binder concentration: 50 nM): 0.0517 ± 0.0042 | peptide microarray binding signal ([1]; peptide modifications: H3R8cit H3K9me2, binder concentration: 500 nM): 0.0992 ± 0.0018 | peptide microarray binding signal ([2]; peptide modifications: H3R8cit H3K9me2, binder concentration: 10 nM): 0.0235 ± 0.0016 | peptide microarray binding signal ([2]; peptide modifications: H3R8cit H3K9me2, binder concentration: 100 nM): 0.0428 ± 0.011 | peptide microarray binding signal [3, 7]: 0.00302 ± 0.00049 | peptide microarray binding signal [3, 8]: 0.00177 ± 5e-05 | peptide microarray binding signal [4, 7]: 0.00248 ± 0.00035 | peptide microarray binding signal [4, 8]: 0.00277 ± 8.7e-05

ARTKQTARKSTGG [H3 1-13 A Rme2s T K Q T A R Kme3 S T G G]
peptide microarray binding signal ([1]; peptide modifications: H3R2me2s H3K9me3, binder concentration: 50 nM): 0.172 ± 0.02 | peptide microarray binding signal ([1]; peptide modifications: H3R2me2s H3K9me3, binder concentration: 500 nM): 0.303 ± 0.03 | peptide microarray binding signal ([2]; peptide modifications: H3R2me2s H3K9me3, binder concentration: 10 nM): 0.0377 ± 0.0039 | peptide microarray binding signal ([2]; peptide modifications: H3R2me2s H3K9me3, binder concentration: 100 nM): 0.0559 ± 0.0018 | peptide microarray binding signal [3, 9]: 0.211 ± 0.015 | peptide microarray binding signal [3, 10]: 0.14 ± 0.0028 | peptide microarray binding signal [4, 9]: 0.81 ± 0.03 | peptide microarray binding signal [4, 10]: 0.561 ± 0.017

ARTKQTARKSTGG [H3 1-13 A Rme2a Tph K Q T A R K S T G G]
peptide microarray binding signal ([1]; peptide modifications: H3R2me2a H3T3ph, binder concentration: 50 nM): 0.00567 ± 0.00034 | peptide microarray binding signal ([1]; peptide modifications: H3R2me2a H3T3ph, binder concentration: 500 nM): 0.0135 ± 0.00068 | peptide microarray binding signal ([2]; peptide modifications: H3R2me2a H3T3ph, binder concentration: 10 nM): 0.00501 ± 0.00013 | peptide microarray binding signal ([2]; peptide modifications: H3R2me2a H3T3ph, binder concentration: 100 nM): 0.00737 ± 0.00044 | peptide microarray binding signal [3, 11]: 0.00262 ± 0.00056 | peptide microarray binding signal [3, 12]: 0.00434 ± 0.00077 | peptide microarray binding signal [4, 11]: 0.000755 ± 0.00011 | peptide microarray binding signal [4, 12]: 0.000577 ± 6.2e-06

ARTKQTARKSTGG [H3 1-13 A Rme2s Tph K Q T A R K S T G G]
peptide microarray binding signal ([1]; peptide modifications: H3R2me2s H3T3ph, binder concentration: 50 nM): 0.0063 ± 0.00015 | peptide microarray binding signal ([1]; peptide modifications: H3R2me2s H3T3ph, binder concentration: 500 nM): 0.0137 ± 0.00078 | peptide microarray binding signal ([2]; peptide modifications: H3R2me2s H3T3ph, binder concentration: 10 nM): 0.00424 ± 0.00025 | peptide microarray binding signal ([2]; peptide modifications: H3R2me2s H3T3ph, binder concentration: 100 nM): 0.0153 ± 0.003 | peptide microarray binding signal [3, 13]: 0.00264 ± 0.0012 | peptide microarray binding signal [3, 14]: 0.00228 ± 0.00028 | peptide microarray binding signal [4, 13]: 0.000982 ± 0.00014 | peptide microarray binding signal [4, 14]: 0.00075 ± 1.6e-05

ARTKQTARKSTGG [H3 1-13 A Rme2s T K Q Tph A R K S T G G]
peptide microarray binding signal ([1]; peptide modifications: H3R2me2s H3T6ph, binder concentration: 50 nM): 0.00476 ± 0.00012 | peptide microarray binding signal ([1]; peptide modifications: H3R2me2s H3T6ph, binder concentration: 500 nM): 0.0109 ± 0.00039 | peptide microarray binding signal ([2]; peptide modifications: H3R2me2s H3T6ph, binder concentration: 10 nM): 0.002745 ± 2.7e-05 | peptide microarray binding signal ([2]; peptide modifications: H3R2me2s H3T6ph, binder concentration: 100 nM): 0.0193 ± 0.0028 | peptide microarray binding signal [3, 15]: 0.000774 ± 1.9e-05 | peptide microarray binding signal [3, 16]: 0.00097 ± 2e-05 | peptide microarray binding signal [4, 15]: 0.000876 ± 2.6e-05 | peptide microarray binding signal [4, 16]: 0.000461

ARTKQTARKSTGG [H3 1-13 A Rme2s T K Q T A R K S T G G]
peptide microarray binding signal ([1]; peptide modifications: H3R2me2s, binder concentration: 50 nM): 0.00815 ± 0.00015 | peptide microarray binding signal ([1]; peptide modifications: H3R2me2s, binder concentration: 500 nM): 0.0158 ± 0.0003 | peptide microarray binding signal ([2]; peptide modifications: H3R2me2s, binder concentration: 10 nM): 0.00424 ± 0.00023 | peptide microarray binding signal ([2]; peptide modifications: H3R2me2s, binder concentration: 100 nM): 0.0168 ± 0.003 | peptide microarray binding signal [3, 17]: 0.00153 ± 0.0002 | peptide microarray binding signal [3, 18]: 0.000799 ± 8.3e-06 | peptide microarray binding signal [4, 17]: 0.00178 ± 0.00012 | peptide microarray binding signal [4, 18]: 0.00075 ± 1.6e-05

ARTKQTARKSTGG [H3 1-13 A Rme2a T K Q T A R Kme S T G G]
peptide microarray binding signal ([1]; peptide modifications: H3R2me2a H3K9me1, binder concentration: 50 nM): 0.0646 ± 0.0083 | peptide microarray binding signal ([1]; peptide modifications: H3R2me2a H3K9me1, binder concentration: 500 nM): 0.138 ± 0.008 | peptide microarray binding signal ([2]; peptide modifications: H3R2me2a H3K9me1, binder concentration: 10 nM): 0.0387 ± 0.0036 | peptide microarray binding signal ([2]; peptide modifications: H3R2me2a H3K9me1, binder concentration: 100 nM): 0.0709 ± 0.014 | peptide microarray binding signal [3, 19]: 0.0175 ± 0.0013 | peptide microarray binding signal [3, 20]: 0.0118 ± 0.0015 | peptide microarray binding signal [4, 19]: 0.00838 ± 0.0011 | peptide microarray binding signal [4, 20]: 0.00675 ± 0.00044

ARTKQTARKSTGG [H3 1-13 A Rme2a T K Q T A R K S T G G]
peptide microarray binding signal ([1]; peptide modifications: H3R2me2a, binder concentration: 50 nM): 0.0208 ± 0.00057 | peptide microarray binding signal ([1]; peptide modifications: H3R2me2a, binder concentration: 500 nM): 0.0355 ± 0.025 | peptide microarray binding signal ([2]; peptide modifications: H3R2me2a, binder concentration: 10 nM): 0.00889 ± 0.00042 | peptide microarray binding signal ([2]; peptide modifications: H3R2me2a, binder concentration: 100 nM): 0.0186 ± 0.0037 | peptide microarray binding signal [3, 21]: 0.0031 ± 0.00032 | peptide microarray binding signal [3, 22]: 0.0016 ± 7.1e-05 | peptide microarray binding signal [4, 21]: 0.00127 ± 7.4e-05 | peptide microarray binding signal [4, 22]: 0.000634

ARTKQTARKSTGG [H3 1-13 A Rme2s T Kac Q T A R K S T G G]
peptide microarray binding signal ([1]; peptide modifications: H3R2me2s H3K4ac, binder concentration: 50 nM): 0.0137 ± 0.00038 | peptide microarray binding signal ([1]; peptide modifications: H3R2me2s H3K4ac, binder concentration: 500 nM): 0.046 ± 0.0095 | peptide microarray binding signal ([2]; peptide modifications: H3R2me2s H3K4ac, binder concentration: 10 nM): 0.0299 ± 0.0078 | peptide microarray binding signal ([2]; peptide modifications: H3R2me2s H3K4ac, binder concentration: 100 nM): 0.0957 ± 0.0077 | peptide microarray binding signal [3, 23]: 0.00993 ± 0.0029 | peptide microarray binding signal [3, 24]: 0.00651 ± 0.00097 | peptide microarray binding signal [4, 23]: 0.0137 ± 0.0005 | peptide microarray binding signal [4, 24]: 0.00617 ± 0.00064
